Measurements: PubChem BioAssay
Activity calls are given as the source filed them.

assay: A549 lung cancer cell viability effects, profiling panel, resazurin fluorescence, 24 h, PK04 Diversity Set (AID 1171); conditions: higher = more signal, called active from +8 up or from −8 down; also: test concentration not given here

Compound | z-score
O=C(NCCN1CCOCC1)[C@@H]1c2ccccc2C(=O)N(Cc2ccccc2Cl)[C@H]1c1ccc(CO)cc1 | 0.59 (inactive)
COC(=O)[C@@]1(Cc2ccc(F)cc2)[C@H]2c3cc(C(=O)N4CCCC4)n(Cc4ccc(C)c(F)c4F)c3C[C@H]2CN1C(=O)c1ccccc1 | -0.718 (inactive)
CCCCC(CC)C(O)C1C=CC2C(=O)N(c3ccccc3)C(=O)C2N1Nc1ccccc1F (stereo not drawn) | 0.653 (inactive)
[N-]=[N+]=Nc1ccccc1C[C@]1(C(=O)O)COC(c2ccc(OCCCO)cc2)=N1 | -0.98 (inactive)
CC(=O)NCCCC[C@@H]1NC(=O)[C@@H]2C[C@H](C(=O)NCCCCCN)[C@H](c3cccc(OCCO)c3)N2C1=O | 0.914 (inactive)
COc1ccc(C#Cc2ccc3c(c2)[C@]2(C(=O)N3)[C@H](c3ccc(OCCO)cc3)N3[C@H](c4ccccc4)[C@H](c4ccccc4)OC(=O)[C@H]3[C@@H]2C(=O)NC[C@H](O)c2ccccc2)cc1 | 0.0652 (inactive)
CC(C)NC(=O)[C@@]1(C)c2ccccc2C(=O)N(Cc2ccc(OC(F)(F)F)cc2)[C@H]1c1ccc(CO)cc1 | -0.0752 (inactive)
CCCC[C@@H](O)C1=C(COC)C[C@H]2C(=O)N(Cc3ccccc3)C(=O)[C@H]2[C@H]1CO | 0.0943 (inactive)
